Assay outcomes as filed in PubChem BioAssay.
A selection: hits, their analogues and other compounds. The true share with any hit is near 6.2%.
FMDV inh – antivirals against foot and mouth disease virus; FMDV antiviral cell-based qHTS; Potency, µM (doses to about 57.9 µM), inactives show at the highest dose activity change, negative = inhibition, most hits filed as inhibitors; 410,000 tested, 1.2% active; AID 1159524; calls by dose curve; tested in HEK293T cells; also: read-out not given here; potency is read from the fitted curve at half-maximal effect; nearly all actives have a fitted effect of over 45% in size
HCMV inh – blocks human cytomegalovirus replication | HFF cells, HCMV-luciferase reporter, 72 h; stronger effect = lower value | activity change, negative = inhibition, % at 57.5 µM | 410,000 tested, 4.5% active | AID 1259415; in the data active = activity change below about -60%; inconclusive = no clear call, values can overlap the other calls; inactive = above about -39%
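Cell-based, HFFs, 1000 cells/well, 16 h 37C; cpds in DMSO + HCMV-luc, MOI 1 PFU/cell; 72 h 37C; OneGlo luminescence after 5 min RT; norm. to buffer vs Salinomycin 10uM.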
MARV entry inh – inhibitors of Marburg virus binding or cell entry; Marburg virus pseudotyped entry inhibition, cell reporter; Potency, µM (titrated, usually from 37.8 µM), inactives show top-dose activity change, negative = inhibition, usual class: inhibitors; 300,000 tested, 1.8% active; calls by dose curve; tested in HEK293 cells; also: potency is read from the fitted curve at half-maximal effect
LASV entry inh – Lassa virus entry inhibition | Potency, µM (titrated, usually from 37.9 µM), without a hit: top-dose activity change, negative = inhibition, actives largely listed as inhibitors | 300,000 tested, 1.2% active | Lassa virus pseudotype entry inhibition, cell reporter; calls by dose curve; tested in HEK293 cells; also: potency is read from the fitted curve at half-maximal effect; nearly all actives have a fitted effect of over 50% in size
* marks the source's active call; other numbers are inactive results; ? = inconclusive; / = no result given; ! = not active in a repeat; [ ] = remark or other dose. % is scaled to controls: 0 for no effect and ±100 for the full control effect.

SMILES	FMDV inh	HCMV inh	MARV entry inh	LASV entry inh
CSc1nnc(NC(=O)c2nc(S(=O)(=O)Cc3cccc(C)c3)ncc2Cl)s1	5.62µM*	-102.6*	?	?
COc1ccc(Cn2cnc3cnc(Nc4ccc(NC(C)=O)cc4)cc32)cc1OC	/	-72.4*	/	/
CCC1CCCCN1CCCNC(=O)c1sc2nc(C)cc(C)c2c1-n1cccc1 (stereo not given)	-12.8%	-14.9	19.6%[46.1 µM]	16.6%[46.1 µM]
Cc1ccc(Cl)cc1NC(=S)N(CCCN1CCOCC1)Cc1ccccn1	-2.9%	-11.9	10.8%	10.8%
CC1CCCCN1C(=O)CSc1nc2ccccc2nc1Cc1ccccc1 (stereo not given)	-20.1%	-71.8*	/	?
Cc1ccccc1-c1nn(-c2ccc(F)cc2F)cc1CNCCCN(C)C	-10.9%	?	3.55µM*	?
CC(C)c1cccc(-c2csc(C(O)c3ccc(F)c(F)c3)n2)c1 (stereo not given)	3.8%	-69.8*	/	/
COc1cc(/C=N/O)c(Br)cc1OCC(=O)Nc1ccccc1C	1.1%	7.5	?	18.6%
O=C(NC1CCCCC1)N1CC(=O)N2[C@H](CO)[C@H](c3ccc(Br)cc3)[C@@H]2C1	/	-18.1	/	/
CS(=O)(=O)c1ccc2nc(NC(=O)c3cccs3)sc2c1	-72.6%	76.0	2.24µM*	?
O=C(N/N=C/c1ccsc1)c1ccc2ccccc2n1	50.7%	-67.3*	?	-17.9%[46.1 µM]
O=C(CCC1CCCC1)N1CCc2c([nH]c3ccccc23)C1c1ccc(F)cc1 (stereo not given)	-19.9%	-84.4*	/	5.01µM*
Cc1ccc(CNc2nc(C)nc3sc4c(c23)CCC4)cc1	?	?	?	41.5%[14.3 µM]
Cc1ccc2nc(-c3ccncc3)c(NC3CCCC3)n2c1	-23.6%	-64.7*	/	/
CCS(=O)(=O)c1ncc(N(Cc2ccco2)Cc2sccc2C)c(C(=O)Nc2ccc(C)cc2C)n1	0.5%	-12.9	?	2.9%[46.1 µM]
O=C1NC2(CCCCCC2)C(=O)N1Cc1cccc(Cl)c1	?	-20.1	-22.5%[46.1 µM]	9.8%[46.1 µM]
C[C@H]1[C@@H](NC(=O)Nc2ccc(C(F)(F)F)cc2)CC[C@@]23CCCN2C(=O)CCC[C@@H]13	/	-27.3	/	/
CCOc1ccc(S(=O)(=O)N2CCC(C(=O)N3CCN(c4ccccc4F)CC3)CC2)cc1C	-0.6%	8.7	?	7.08µM*
Cc1c(C(=O)Nc2ccncc2)sc2nc(-c3ccccc3)cn12	20µM*	-36.3	/	/
COc1ccc(CCN2C(=O)CSC2=S)cc1OC	6.6%	-101.3*	?	?
Cc1cccc(CSc2ncc(Cl)c(C(=O)Nc3nc4ccc(F)cc4s3)n2)c1	-8.9%	12.9	-11.3%[46.1 µM]	5.0%[46.1 µM]
CC[C@H](C)[C@@H](C(=O)NCCCCCCCCCCC(=O)N1CCN(C(=O)OC(C)(C)C)CC1)n1cc(CCCCCNC(=O)OC(C)(C)C)nn1	?	-69.5*	/	/
CCCCN1C(=O)c2[nH]nc(-c3ccccc3O)c2C1c1ccc(OCc2ccccc2)cc1 (stereo not given)	0.0%	-108.0*	?	?
CC(C)=NO[C@@H](C)CN1CCCc2nc(C)c(C)cc21	/	/	-13.5%[14.2 µM]	/
C=C(C)c1cccc(C(C)(C)NC(=O)Nc2ccc(C(N)=O)cc2)c1	?	-67.4*	?	0.0%[46.1 µM]
SMILES	FMDV inh	HCMV inh	MARV entry inh	LASV entry inh
O=C(c1ccccc1)N1CCc2ccccc21	-4.3%	6.4	13.1%	3.9%
Cc1nnc(NC(=O)c2nc(S(=O)(=O)Cc3ccccc3C)ncc2Cl)s1	25.1µM*	-102.1*	/	/
COC(=O)Cn1c(=O)c2c(nc3n2CCCN3CCc2ccccc2)n(C)c1=O	0.8%	-64.0*	5.4%[46.1 µM]	-0.8%[46.1 µM]
COc1cc(=O)n2c(c1C(=O)NCc1ccco1)CCN(Cc1ccc3nsnc3c1)CC2	-14.7%	/	/	/
COc1cc(/C=C/C(=O)OCC(=O)N2CCCc3ccccc32)ccc1O	-9.7%	-14.8	1.26µM*	-26.0%
CCOC1=C2CN(S(=O)(=O)c3ccc(C)cc3)[C@H](c3ccccc3)C[C@@H]2N(S(=O)(=O)c2ccccc2C)[C@H](c2ccccc2)C1	10.7%	-32.5	/	/
C=C(c1ccccc1C)[n+]1ccccc1	-5.0%	8.6	-11.4%	16.8%
O=C(Nc1ccc2ccccc2c1)C(c1ccccc1)C1CCCC1 (stereo not given)	-26.2%	?	?	2.59µM*
CCN(CC(=O)Nc1cc(Cl)ccc1C)C(=O)C1CCCCC1	-20.0%	-61.1*	?	3.4%
CNC(=S)Nc1ccc(C23CC4CC(CC(C4)C2)C3)cc1	-0.6%	-98.3*	?	?
CC(C)=CCN1C(=O)[C@]2(O[C@H](COc3ccccc3)CC3=C2CCC3)c2ccccc21	/	/	-4.7%[14.2 µM]	/
COCc1ccc(CN2CCOc3ccc(C4=CCCCC4)cc3C2)o1	-7.6%	/	/	/
COc1cc(NC(=O)CSc2ncccc2C(=O)OC(C)C)cc(OC)c1	-25.4%	-108.4*!	-25.7%	0.6%[46.1 µM]
Cc1ccc(N(CCCCN2C(=O)c3ccccc3C2=O)C(=O)c2cccs2)cc1	-29.1%	-83.4*	?	?
Fc1cccc(-c2cc3nc4c(c(NCc5ccco5)n3n2)CCCC4)c1	/	61.5	?	12.6%
COc1ccc2c3c(n(C)c2c1)[C@@H](CO)N(C(=O)c1cnccn1)CC31CN(C(C)=O)C1	/	1.8	/	/
CN1CN=C(N[N+](=O)[O-])N(Cc2ccco2)C1	-7.8%	-6.7	2.3%	-5.2%
Cc1ccc2oc(C(F)(F)C(F)F)cc(=O)c2c1	-20.7%	34.2	?	14.3%
CCc1ccc(Nc2cc(C)nc3nc(Cc4ccc(Cl)cc4)nn23)cc1	?	-91.5*	?	?
O=C(NCc1ccccc1)c1nc2ccccc2nc1-c1ccc(F)cc1	/	18.2	/	/
Cc1ccc(C(C[N+](=O)[O-])Sc2ccc(N)cc2)cc1 (stereo not given)	?	-100.5*	3.5%[46.1 µM]	-1.2%
O=C(CCc1c[nH]c2ccccc12)N1CCN(c2ccc(O)cc2)CC1	17.3%	-64.6*	?	?
Cc1scc(CN2CCN(c3ccccc3F)CC2)c1C	-17.8%	-11.8	/	28.2%[46.1 µM]
COc1cccc([C@@H]2Oc3ccc(Br)cc3C(=O)[C@@H]2OC(=O)N[C@H]2CCCc3ccccc32)c1	/	/	-11.4%[14.2 µM]	/
CC1CCN(C(=O)CSc2ccc(-c3ccc(F)cc3)nn2)CC1	?	-38.9	2.4%	?
COC(=O)c1ccccc1NC(=S)NC(NC(=O)COc1ccccc1)C(Cl)(Cl)Cl (stereo not given)	7.2%	-102.2*	?	-6.5%
COc1ccc(CN2C(=O)C(n3c(C)ccc3C)c3cccc(F)c32)cc1 (stereo not given)	/	-33.7	/	/
CCn1cc(S(=O)(=O)c2cccc(C)c2)c(=O)c2cc(F)c(N3CCCCC3C)cc21 (stereo not given)	5.5%	?	/	14.6%[46.1 µM]
COc1cccc(CN2C(=O)NC(C)(C3CCN(Cc4ccc(C)o4)CC3)C2=O)c1OC (stereo not given)	-16.9%	/	/	/
COc1ccccc1N1CCN(C(=O)c2cc3c(C)nc4ccccc4c3o2)CC1	?	-61.4*	?	11.2µM*
